Assay outcomes deposited in PubChem by National Center for Advancing Translational Sciences (NCATS).
In the library only some 3.9% were active in any assay of this set; here they are far more common.
NTMT1 inh – NTMT1 methyltransferase inhibition; NTMT1 MTase-Glo SAH luminescence, purified enzyme; Potency, µM (titrated, usually from 114 µM), inactives show top-dose activity change, negative = inhibition, most hits filed as inhibitors; 59,000 compounds, 2.5% hits; AID 1645870;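 note: potency is the fitted concentration of half-maximal effect; plate controls were DMSO vehicle for no effect and no enzyme for full effect; nearly all actives have a fitted effect of over 65% in size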
Target sequence (Q9BV86 whole entry, looked up): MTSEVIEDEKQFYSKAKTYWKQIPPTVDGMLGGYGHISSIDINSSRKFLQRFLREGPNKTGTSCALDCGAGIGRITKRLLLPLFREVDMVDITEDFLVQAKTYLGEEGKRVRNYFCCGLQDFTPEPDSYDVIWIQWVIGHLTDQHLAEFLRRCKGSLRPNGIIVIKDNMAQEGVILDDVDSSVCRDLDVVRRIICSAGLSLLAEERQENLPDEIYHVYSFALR
p53null 39C kill – kills p53 null cells at the nonpermissive temperature; H1299 p53-null (neo) cells, 39C, ATPlite viability, 24 h; Potency, µM (highest dose often 46.1 µM), for the others: top-dose activity, negative = cell killing, most hits filed as cytotoxic; 55,000 compounds, 0.97% hits; AID 904;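 note: potency is the fitted concentration of half-maximal effect; 0% = DMSO only and -100% = full killing by 100 µM tamoxifen; nearly all actives have a fitted effect of over 50% in size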
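H1299 lung cancer cells, p53-null (H1299-neo) or expressing p53 A138V (H1299-p53A138V), were plated overnight at 37C, then exposed to compounds at up to 46 uM for 24 hr at 39C. Viability was read by ATP-based luminescence.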
GPR32 ag – GPR32 (DRV1) agonism, beta-arrestin recruitment | O75388 | CHO-K1 GPR32 beta-arrestin PathHunter luminescence, 90 min; zero percent set by DMSO-only wells | activation, % at 76.9 µM | 48,000 compounds, 2.5% hits;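 active = activation of at least 60% and not above a set upper limit, about 1 call in 100 departs from these limits; inconclusive = activation of 40% to 60%, or above that upper limit; inactive = activation under 40%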; note: 0% is about no effect
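PathHunter beta-arrestin recruitment in CHO-K1 cells stably expressing ProLink-tagged GPR32. Cells were exposed to compound for 90 min at 37 C, then chemiluminescence was read after 1 h detection at ambient temperature; DMSO served as basal control.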
FH mod – Identification of activators of human fumarate hydratase by quantitative high-throughput screening | 54,000 compounds, 0.22% hits | FH coupled MDH/diaphorase resazurin fluorescence, 15 min | AID 1347055, 2019 | Fumarate hydratase, mitochondrial (Homo sapiens), P07954 | Potency, µM (highest dose often 79.9 µM), without a hit: at the highest dose activity change, negative = inhibition, actives largely listed as inhibitors; note: potency is the fitted concentration of half-maximal effect; % is set by controls: 0 for no effect and ±100 for the full control effect; the screen sought activators but most active calls are inhibition curves; nearly all actives have a fitted effect of over 45% in size
Target sequence (P07954 whole entry, looked up): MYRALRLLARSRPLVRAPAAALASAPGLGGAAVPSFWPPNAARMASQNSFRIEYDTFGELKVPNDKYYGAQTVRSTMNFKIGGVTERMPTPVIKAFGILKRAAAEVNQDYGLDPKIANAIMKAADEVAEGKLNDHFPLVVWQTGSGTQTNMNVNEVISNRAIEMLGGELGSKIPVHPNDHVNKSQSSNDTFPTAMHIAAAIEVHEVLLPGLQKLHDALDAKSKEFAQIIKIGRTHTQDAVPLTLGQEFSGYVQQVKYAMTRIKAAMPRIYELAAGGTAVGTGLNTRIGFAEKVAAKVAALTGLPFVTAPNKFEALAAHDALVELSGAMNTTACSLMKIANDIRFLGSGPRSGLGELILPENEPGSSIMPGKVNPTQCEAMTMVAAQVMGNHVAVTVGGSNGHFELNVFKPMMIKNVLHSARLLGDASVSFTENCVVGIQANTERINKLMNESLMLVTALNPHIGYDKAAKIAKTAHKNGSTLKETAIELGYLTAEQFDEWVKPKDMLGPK
p53null 32C tox – p53 null cell cytotoxicity, permissive temperature; H1299-neo p53 null cells, ATP luminescence, 24 h, 32C; Potency, µM (series often up to 46.1 µM), inactives show at the top dose activity change, negative = cytotoxicity, usual class: cytotoxic; 55,000 compounds, 0.62% hits;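 note: potency is the fitted concentration of half-maximal effect; 0% = DMSO only and -100% = full killing by 100 µM tamoxifen; nearly all actives have a fitted effect of over 55% in size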
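Cytotoxicity: H1299-neo (no p53), 32C, 24 h treatment. Concentrations up to 46 uM. Readout cellular ATP, luminescence. Normalization to DMSO basal and tamoxifen 100 uM maximal kill.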
GALC G270D act – enhancers of human galactocerebrosidase G270D mutant activity in cells; P54803; 145M-Twi-hGALC-G270D cells (Twitcher mouse brain line with human GALC G270D), HMU-beta-Gal fluorescence, 48 h; AID 1159614; Potency, µM (series often up to 57.5 µM), actives largely listed as activators; 45,000 compounds, 0.1% hits; note: potency is the fitted concentration of half-maximal effect; 0% is about no effect; nearly all actives have a fitted effect of over 65% in size
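Fluorescence readout: HMU-β-gal cleavage by mutant GALC (0.1 mM final, citrate/phosphate pH 5.2 with 1 mg/mL taurocholate), stopped with carbonate/bicarbonate plus Triton X-100. Cells: murine Twitcher 145M-Twi expressing human G270D GALC; qHTS for activators.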
Active calls of the source: *; i = inactive; ? = inconclusive; nt = not tested or not shown; ! = not active in a repeat; [ ] = remark or other dose. Unless noted, calls come from the whole dose curve; as a rule, active = well fitted curve in the direction sought with a large enough effect; inconclusive = small, poorly fitted or top-dose-only effect, or another doubt; inactive = no such curve, though single readings can be large; an effect the other way counts as inactive or inconclusive.

SMILES	NTMT1 inh	p53null 39C kill	GPR32 ag	FH mod	p53null 32C tox	GALC G270D act
CCOc1ccc(-c2ncnn2-c2sc3c(c2C#N)CCCCC3)cc1	?	-20%	102*	-6%	-13%	i
O=C1Nc2ccccc2/C1=C\c1ccc([N+](=O)[O-])cc1	-17%	nt	nt	nt	nt	nt
O=C(Nc1cc(Oc2cc(F)c(NC(=O)C3(C(=O)Nc4ccc(F)cc4)CC3)cc2F)ccn1)C1CC1	21%	nt	nt	-2%	nt	nt
Fc1ccc(-c2nc(C3CCNCC3)sc2-c2ccnc(NC3CC3)n2)cc1	-8%[57.5 µM]	nt	nt	0%	nt	nt
Cc1ccc(-n2nc3ccc(NC(=O)Cc4ccc(Cl)cc4)cc3n2)cc1	-27%	-14%	21	-9%	-2%	i
CCN(CC)c1ccc(C(=C2C=CC(=[N+](CC)CC)C=C2)c2cc(S(=O)(=O)O)ccc2S(=O)(=O)[O-])cc1	28µM*	nt	-78	-23%[53.3 µM]	nt	i
CCCCN(CC)C(=O)c1c[nH]c2ccc(S(=O)(=O)N(C)c3ccc(Cl)cc3)cc2c1=O	?	8%	91*	1%	13%	i
NC(=O)c1nc(Nc2ccccc2)sc1NC(=O)c1c(F)cccc1F	-6%	8%	-2	5%	-2%	i
Cc1cccc(-n2ncc3c(Nc4ccc(C)c(Cl)c4)ncnc32)c1	?	-30%	74*	?	-9%	i
CSc1cccc(N2C(=O)N(CC(=O)NCc3ccccc3Cl)c3ccccc3S2(=O)=O)c1	-14%	19%	67*	4%	-25%	i
CCCCN(CCCC)S(=O)(=O)c1ccc(C(=O)Nc2sc3c(c2C(N)=O)CCN(CC)C3)cc1	2%	3%	5	-4%	5%	i
CCCCCCCCOc1ccccc1C(=O)Nc1ccc(C(=O)OCC[N+](C)(CC)CC)cc1	3.5µM*!	nt	-56	-14%[53.3 µM]	nt	i
O=C(Nc1cccc(Cc2ccccc2)n1)c1ccc(-c2cccc([N+](=O)[O-])c2)o1	-5%	nt	nt	nt	nt	nt
CC(C)[C@@H]1C(=O)N(S(C)(=O)=O)[C@@H]2CCN(C(=O)/C=C/CN3CCCCC3)[C@H]21	5%[57.5 µM]	nt	nt	3%	nt	nt
COc1cc2oc(-c3ccc(O)cc3O)cc2c(OC)c1CC=C(C)C	-9%[29.8 µM]	nt	nt	-9%[53.3 µM]	nt	nt
CCC(C)CNCC(=O)N1CCC2SC=CC2C1COc1cccc(C)c1 (stereo not drawn)	-6%[57.5 µM]	nt	nt	1%	nt	nt
Cc1ccnc(NC(=O)/C=C/c2cccs2)c1	nt	nt	nt	nt	10µM*	nt
Cc1nnc(-c2sc(NC(=O)[C@H](C(C)C)n3c(=O)[nH]c4ccccc4c3=O)nc2C)o1	-4%[57.5 µM]	nt	nt	?	nt	nt
Cc1ccc(Cl)cc1-n1ncc2c(NCc3ccc(F)cc3)ncnc21	-19%	13%	26	-7%	34%	i
O=C(Nc1ccc(C(F)(F)F)cn1)N1CCN(c2ncccc2C(F)(F)F)CC1	3%[57.5 µM]	nt	nt	1%	nt	nt
Cc1ccc(Cl)cc1-n1ncc2c(NCCCc3ccccc3)ncnc21	-2%	4%	78*	?	34%	i
CCOc1ccc(-c2cc(C(=O)N3CCN(c4cccc(C)c4)C(C)C3)c3ccccc3n2)cc1 (stereo not drawn)	-8%	9%	-16	-38%	?	i
O=C1CC(c2nc3ccccc3n2CCC2CCCCC2)CN1c1ccccc1Cl (stereo not drawn)	3%	16µM*	-6	-13%	?	i
Cc1cccn2c(=O)c3cc(C(=O)NC(C)c4ccccc4)c(=N)n(CCOCCO)c3nc12 (stereo not drawn)	-15%	15%	3	10%	3%	i
Cc1nn(C(C)C(=O)NC2CCCCC2)c(=O)c2c1sc1ccccc12 (stereo not drawn)	1%	13µM*	-9	3%	-26%	i
SMILES	NTMT1 inh	p53null 39C kill	GPR32 ag	FH mod	p53null 32C tox	GALC G270D act
OC[C@H]1O[C@@H](n2cnc3c(NC4CCCC4)ncnc32)[C@H](O)C1O (stereo partly drawn)	nt	nt	nt	-2%[53.3 µM]	nt	nt
CC(C)Cn1cc(NC(=O)Nc2cccc(C(F)(F)F)c2)c2ccccc2c1=O	9%	-9%	-15	?	2%	i
COc1ccc(N2CCN(C(=O)c3oc4ccccc4c3NC(=O)c3ccccc3OC)CC2)cc1	-12%	-15%	-5	?	9%	?
O=C(Cn1c(=O)oc2cc(S(=O)(=O)NCc3ccccc3)ccc21)Nc1cccc(F)c1	23%	3%	67*	0%	-1%	i
Cc1ccc(S(=O)(=O)Nc2cccc(-c3ccc(N4CCCCC4)nn3)c2)s1	-13%	13µM*	0	?	13µM*	i
CCN(CC)CCNC(=O)c1ccc2c(=O)n3nc(Nc4cccc(Cl)c4C)sc3nc2c1	?	20µM*	16	-9%	?	i
Cc1ccc(NC(=O)N2CCc3ccccc32)cc1	nt	5µM*	nt	nt	5.6µM*	nt
O=c1c2ccccc2nc2sc(Nc3cccc(Br)c3)nn12	44%	nt	nt	nt	nt	nt
Cc1cccc(OCC(=O)Nc2ccc3nc(Nc4cccc(Cl)c4)cc(C)c3c2)c1	-7%	?	103*	-7%	-7%	i
CC1=C(C(=O)OC2CCCC2)C(c2ccccc2C(F)(F)F)CC(=O)N1 (stereo not drawn)	-3%	-13%	96*	-2%	-6%	i
COC(=O)Nc1nc2ccc(C(=O)c3ccccc3)cc2[nH]1	30µM*!	nt	1	-6%[53.3 µM]	nt	i
Cc1cc(OCC(=O)Nc2cnn(CCCC(=O)O)c2)ccc1Cl	?	-25%	82*	-6%	4%	i
O=C(O)CC1CCC(c2ccc(NC(=O)c3nnc(Nc4ccc(F)c(F)c4)o3)cc2)CC1 (stereo not drawn)	7%[57.5 µM]	nt	nt	-4%	nt	nt
CCOC(=O)c1ccc(NC(=O)CSc2nc3cc4ccccc4cc3[nH]2)cc1	?	?	?	-14%	-8%	i
C[C@H]1CC[C@@]2(OC1)O[C@H]1CC3[C@@H]4CC[C@@H]5C[C@@H](O[C@@H]6O[C@H](CO)[C@@H](O[C@@H]7O[C@@H](C)[C@H](O)[C@@H](O)[C@H]7O)[C@H](O)[C@H]6O[C@@H]6O[C@H](CO)[C@@H](O)[C@H](O)[C@H]6O)CC[C@]5(C)C4CC[C@]3(C)[C@H]1[C@@H]2C (stereo partly drawn)	7%[12.6 µM]	nt	nt	1%[20.6 µM]	nt	nt
Cc1nn(C(=O)c2ccccc2)c(C)c1Sc1ccc(Cl)cc1	1%	14%	107*	?	50%	i
Cc1ccc(OCCn2c(CCNC(=O)c3cc([N+](=O)[O-])ccc3[N+](=O)[O-])nc3ccccc32)cc1	0%	nt	nt	nt	nt	nt
